Data from PubChem BioAssay (EPA / NIEHS).
The source made the active and inactive calls. The calls were made as follows: active = hit-call score of the fitted dose curve at least 0.9, where 1 is the maximum; inactive = score below 0.9.

Legend:
[1] = read-out: Cyclin D2 (CCND2), CCND2 (gene 894); test: LTEA_HepaRG_CCND2: Life Technologies and Expression Analysis (LTEA) Assay for Cyclin D2 (CCND2) using HepaRG (AID 2283449); conditions: mRNA level, 48 h; actives raise or lower the signal;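 also: CCND2 transcript measured by TaqMan qRT-PCR and normalised to three housekeeping genes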
In short: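 Chemicals in 0.5% DMSO, eight half-log concentrations from 100 uM top, were applied in duplicate for 48 h to human HepaRG cells in serum-free induction medium. CCND2 mRNA by TaqMan qRT-PCR, normalised to ACTB/GAPDH/POLR2A; bidirectional fit versus DMSO.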

[2] = read-out: Cyclin Dependent Kinase Inhibitor 1A (CDKN1A), CDKN1A (gene 1026); test: LTEA_HepaRG_CDKN1A: Life Technologies and Expression Analysis (LTEA) Assay for Cyclin Dependent Kinase Inhibitor 1A (CDKN1A) using HepaRG (AID 2283450); conditions: mRNA level, 48 h; actives raise or lower the signal
In short: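 Gain or loss of CDKN1A transcript is scored by bidirectional fitting against 0.5% DMSO vehicle. Human HepaRG cultures receive chemicals for 48 h across an 8-point series peaking at 100 uM; expression comes from qRT-PCR.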

[3] = read-out: Cyclin D1 (CCND1), CCND1 (gene 595); test: LTEA_HepaRG_CCND1: Life Technologies and Expression Analysis (LTEA) Assay for Cyclin D1 (CCND1) using HepaRG (AID 2283451); conditions: mRNA level, 48 h; actives raise or lower the signal
In short: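 Expression change is measured by qRT-PCR in HepaRG cells after 48 h treatment across eight concentrations topping at 100 uM, with duplicate wells and DMSO (0.5%) serving as baseline for bidirectional fitting.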

[4] = read-out: catalase (CAT), CAT (gene 847); test: LTEA_HepaRG_CAT: Life Technologies and Expression Analysis (LTEA) Assay for catalase (CAT) using HepaRG (AID 2283452); conditions: mRNA level, 48 h; actives raise or lower the signal
In short: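 HepaRG cells in serum-free induction medium, 0.5% DMSO vehicle, exposed 48 h in duplicate over 8 half-log concentrations from 100 uM. CAT mRNA measured by qRT-PCR, normalized to ACTB, GAPDH, POLR2A; bidirectional fit versus DMSO.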

[5] = read-out: flavin-containing dimethylaniline monooxygenases 3 (FMO3), FMO3 (gene 2328); test: LTEA_HepaRG_FMO3: Life Technologies and Expression Analysis (LTEA) Assay for flavin-containing dimethylaniline monooxygenases 3 (FMO3) using HepaRG (AID 2283453); conditions: mRNA level, 48 h; actives raise or lower the signal
In short: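 HepaRG, 48 h exposure, 8-pt half-log series from 100 uM, 0.5% DMSO vehicle, duplicates; FMO3 transcript by Fluidigm TaqMan qRT-PCR, housekeeping-normalized; gain/loss fit vs DMSO.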

[6] = read-out: Cytochrome P450 (CYP1A1), CYP1A1 (gene 1543); test: LTEA_HepaRG_CYP1A1: Life Technologies and Expression Analysis (LTEA) Assay for Cytochrome P450 (CYP1A1) using HepaRG (AID 2283454); conditions: mRNA level, 48 h; actives raise or lower the signal
In short: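 Using HepaRG cultures with 0.5% DMSO as vehicle, eight-concentration exposures (max 100 uM) lasted 48 h. Transcript levels were measured by TaqMan qRT-PCR and normalized to ACTB, GAPDH and POLR2A.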

[7] = read-out: CFLAR gene, CFLAR (gene 8837); test: LTEA_HepaRG_CFLAR: Life Technologies and Expression Analysis (LTEA) Assay for CFLAR gene using HepaRG (AID 2283455); conditions: mRNA level, 48 h; actives raise or lower the signal
In short: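 Differentiated HepaRG cells in serum-free induction medium were exposed 48 h in duplicate to eight half-log concentrations up to 100 uM in 0.5% DMSO; mRNA measured by TaqMan qRT-PCR, normalized to ACTB, GAPDH, POLR2A; bidirectional fitting versus DMSO.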

[8] = read-out: growth arrest and DNA damage 45 (GADD45A), GADD45A (gene 1647); test: LTEA_HepaRG_GADD45A: Life Technologies and Expression Analysis (LTEA) Assay for growth arrest and DNA damage 45 (GADD45A) using HepaRG (AID 2283458); conditions: mRNA level, 48 h; actives raise or lower the signal
In short: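 Human HepaRG liver cells are treated in duplicate for 48 h with chemicals in 0.5% DMSO, highest concentration 100 uM. Expression is read by qRT-PCR and analyzed in both directions against vehicle.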

[9] = read-out: ABC Transporter (ABCB1), ABCB1 (gene 5243); test: LTEA_HepaRG_ABCB1: Life Technologies and Expression Analysis (LTEA) Assay for ABC Transporter (ABCB1) using HepaRG (AID 2283460); conditions: mRNA level, 48 h; actives raise or lower the signal
In short: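 HepaRG cells exposed in duplicate for 48 h in serum-free induction medium to eight half-log concentrations up to 100 uM in 0.5% DMSO. ABCB1 mRNA quantified by qRT-PCR, normalised to ACTB, GAPDH and POLR2A; fitted bidirectionally versus DMSO.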

[10] = read-out: growth arrest and DNA damage 45 (GADD45B), GADD45B (gene 4616); test: LTEA_HepaRG_GADD45B: Life Technologies and Expression Analysis (LTEA) Assay for growth arrest and DNA damage 45 (GADD45B) using HepaRG (AID 2283461); conditions: mRNA level, 48 h; actives raise or lower the signal
In short: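 Human HepaRG monolayers receive chemicals for 48 h at eight half-log concentrations, highest 100 uM, in 0.5% DMSO. Expression is measured by TaqMan qRT-PCR and normalized to ACTB, GAPDH and POLR2A.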

[11] = read-out: ABC Transporter (ABCC3), ABCC3 (gene 8714); test: LTEA_HepaRG_ABCC3: Life Technologies and Expression Analysis (LTEA) Assay for ABC Transporter (ABCC3) using HepaRG (AID 2283462); conditions: mRNA level, 48 h; actives raise or lower the signal
In short: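 Transcriptional change of ABCC3 in HepaRG after 48 h treatment, determined by qRT-PCR normalized to endogenous controls. Concentrations spanned eight half-log steps to 100 uM in 0.5% DMSO.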

[12] = read-out: ABC Transporter (ABCB11), ABCB11 (gene 8647); test: LTEA_HepaRG_ABCB11: Life Technologies and Expression Analysis (LTEA) Assay for ABC Transporter (ABCB11) using HepaRG (AID 2283463); conditions: mRNA level, 48 h; actives raise or lower the signal
In short: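 Differentiated human HepaRG cells in serum-free induction medium, dosed in duplicate for 48 h. Eight-point half-log series from 100 uM in 0.5% DMSO; ABCB11 mRNA by qRT-PCR, normalized to ACTB, GAPDH, POLR2A, fitted bidirectionally versus DMSO.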

[13] = read-out: ABC Transporter (ABCC2), ABCC2 (gene 1244); test: LTEA_HepaRG_ABCC2: Life Technologies and Expression Analysis (LTEA) Assay for ABC Transporter (ABCC2) using HepaRG (AID 2283464); conditions: mRNA level, 48 h; actives raise or lower the signal
In short: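 After plating and 48 h culture, HepaRG medium is replaced with serum-free induction medium and chemicals are added (8 concentrations, max 100 uM, 0.5% DMSO) for 48 h. Total RNA then undergoes qRT-PCR for ABCC2 with housekeeping normalization.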

[14] = read-out: Broad substrate specificity ATP-binding cassette transporter ABCG2 (Homo sapiens) (UniProt Q9UNQ0); test: LTEA_HepaRG_ABCG2: Life Technologies and Expression Analysis (LTEA) Assay for ABC Transporter (ABCG2) using HepaRG (AID 2283465); conditions: mRNA level, 48 h; actives raise or lower the signal
In short: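 Differentiated HepaRG cells were exposed for 48 h in serum-free induction medium to 8 half-log concentrations, top 100 uM, in 0.5% DMSO. ABCG2 mRNA was measured by qRT-PCR, normalized to ACTB, GAPDH and POLR2A, with bidirectional fitting versus DMSO.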

[15] = read-out: ATP-citrate lyase (ACLY), ACLY (gene 47); test: LTEA_HepaRG_ACLY: Life Technologies and Expression Analysis (LTEA) Assay for ATP-citrate lyase (ACLY) using HepaRG (AID 2283466); conditions: mRNA level, 48 h; actives raise or lower the signal
In short: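 Differentiated HepaRG cells exposed 48 h in serum-free induction medium to eight half-log concentrations up to 100 uM in 0.5% DMSO, duplicates. Transcript measured by Fluidigm TaqMan qRT-PCR, normalized to ACTB, GAPDH, POLR2A; bidirectional fit versus DMSO.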

[16] = read-out: Alkaline Phosphatase, Placental (ALPP) gene, ALPP (gene 250); test: LTEA_HepaRG_ALPP: Life Technologies and Expression Analysis (LTEA) Assay for Alkaline Phosphatase, Placental (ALPP) gene using HepaRG (AID 2283468); conditions: mRNA level, 48 h; actives raise or lower the signal
In short: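 Using human liver HepaRG cells, chemicals are tested in duplicate over 48 h at half-log concentrations topping at 100 uM; phenobarbital 1 mM serves as induction control. ALPP mRNA change by qRT-PCR, bidirectional fit against vehicle.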

[17] = read-out: Forkhead box O1 (FOXO1), FOXO1 (gene 2308); test: LTEA_HepaRG_FOXO1: Life Technologies and Expression Analysis (LTEA) Assay for Forkhead box O1 (FOXO1) using HepaRG (AID 2283456); conditions: mRNA level, 48 h; actives raise or lower the signal
In short: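 Differentiated HepaRG cells, in serum-free induction medium with 0.5% DMSO, exposed 48 h in duplicate to 8-point half-log series from 100 uM. FOXO1 mRNA measured by TaqMan qRT-PCR, normalized to ACTB, GAPDH, POLR2A; bidirectional fit versus DMSO.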

[18] = CEETOX_H295R_TESTO: CeeTox H295R High-throughput Steroidogenesis Assay for Testosterone (TESTO) (AID 2283457); conditions: actives raise or lower the signal
In short: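 Steroidogenesis in H295R cells following OECD 456 with minor changes; 48 h exposure. Medium testosterone by HPLC-MS/MS, DMSO as baseline, with MTT viability run in parallel.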

Sequence of Broad substrate specificity ATP-binding cassette transporter ABCG2 (Homo sapiens) (Q9UNQ0 whole entry, looked up): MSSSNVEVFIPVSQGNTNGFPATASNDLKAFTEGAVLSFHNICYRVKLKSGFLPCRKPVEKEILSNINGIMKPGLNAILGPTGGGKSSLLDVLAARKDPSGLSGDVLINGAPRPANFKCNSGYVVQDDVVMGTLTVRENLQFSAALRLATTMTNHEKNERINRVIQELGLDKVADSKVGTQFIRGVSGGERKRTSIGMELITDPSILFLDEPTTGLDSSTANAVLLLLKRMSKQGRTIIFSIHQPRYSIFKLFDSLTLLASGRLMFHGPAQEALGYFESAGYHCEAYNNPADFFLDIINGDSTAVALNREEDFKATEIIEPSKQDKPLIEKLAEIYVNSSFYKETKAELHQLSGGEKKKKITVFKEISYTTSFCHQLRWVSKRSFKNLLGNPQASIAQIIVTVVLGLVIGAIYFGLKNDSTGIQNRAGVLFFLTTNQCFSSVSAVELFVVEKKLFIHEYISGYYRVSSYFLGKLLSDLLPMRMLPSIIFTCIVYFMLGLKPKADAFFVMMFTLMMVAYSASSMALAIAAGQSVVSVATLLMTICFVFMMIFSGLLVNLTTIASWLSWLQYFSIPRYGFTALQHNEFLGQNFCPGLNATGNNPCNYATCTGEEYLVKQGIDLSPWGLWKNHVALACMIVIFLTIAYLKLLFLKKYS

SMILES	outcome [1]	outcome [2]	outcome [3]	outcome [4]	outcome [5]	outcome [6]	outcome [7]	outcome [8]	outcome [9]	outcome [10]	outcome [11]	outcome [12]	outcome [13]	outcome [14]	outcome [15]	outcome [16]	AC50 [6]	outcome [17]	outcome [18]
ClC(Cl)(Cl)c1ccccc1	inactive	inactive	inactive	inactive	inactive	inactive	inactive	inactive	inactive	inactive	inactive	inactive	inactive	inactive	inactive	inactive	–	–	–
CCOC(=O)c1ccccc1C(=O)OCC	inactive	inactive	inactive	inactive	inactive	–	inactive	inactive	inactive	inactive	inactive	inactive	–	inactive	inactive	inactive	74 µM (active)	–	–
O=[N+]([O-])c1ccccc1	inactive	inactive	inactive	inactive	inactive	–	inactive	inactive	inactive	inactive	inactive	inactive	inactive	inactive	inactive	inactive	50 µM (active)	inactive	–
ClC(Cl)=C(c1ccc(Cl)cc1)c1ccccc1Cl	–	–	–	–	–	–	–	–	–	–	–	–	–	–	–	–	–	–	inactive
CSC(C)(C)C=NO	–	inactive	inactive	inactive	inactive	inactive	inactive	inactive	inactive	–	inactive	inactive	–	inactive	inactive	inactive	–	–	–
N#Cc1c(-c2ccc(Cl)cc2)[nH]c(C(F)(F)F)c1Br	–	–	–	–	–	–	–	–	–	–	–	–	–	–	–	–	–	–	inactive
CC(C)(C)c1ccc(O)cc1	inactive	inactive	inactive	inactive	inactive	–	inactive	inactive	–	inactive	inactive	–	–	inactive	inactive	inactive	–	–	–
Cc1ccc(O)cc1C	inactive	inactive	inactive	inactive	inactive	–	inactive	inactive	–	inactive	inactive	–	–	inactive	inactive	inactive	–	–	–
